# CHO-K1 Ca PAM – nonselective activator or artifact in parental CHO-K1 calcium assay. ATP EC20, Fluo-8 calcium fluorescence; 0% at ATP EC20, 100% at ATP max. 0.02% of 360,000 active. activation, % at 3 µM;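 active = activation above the run cutoff, the mean activation of all test compounds plus 3 SD, cut at about 40% in these data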;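 also: peak over basal fluorescence ratio in a 140 s read after ATP addition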
# CHRM1 antagonist – blocks human M1 muscarinic receptor | CHO-K1 hM1, Fluo-8 calcium fluorescence, ACh EC80 antagonist | P11229 | AID 588852 | 1.3% of 360,000 active | inhibition, % at 3 µM;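 active = percent inhibition above its own plate's cutoff, namely the mean of that plate's compound wells plus 3 SD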;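 also: peak over basal fluorescence ratio during 140 s after agonist addition; 0% = ACh EC80 plus DMSO and 100% = DMSO alone without agonist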
# Target sequence (P11229 whole entry, looked up): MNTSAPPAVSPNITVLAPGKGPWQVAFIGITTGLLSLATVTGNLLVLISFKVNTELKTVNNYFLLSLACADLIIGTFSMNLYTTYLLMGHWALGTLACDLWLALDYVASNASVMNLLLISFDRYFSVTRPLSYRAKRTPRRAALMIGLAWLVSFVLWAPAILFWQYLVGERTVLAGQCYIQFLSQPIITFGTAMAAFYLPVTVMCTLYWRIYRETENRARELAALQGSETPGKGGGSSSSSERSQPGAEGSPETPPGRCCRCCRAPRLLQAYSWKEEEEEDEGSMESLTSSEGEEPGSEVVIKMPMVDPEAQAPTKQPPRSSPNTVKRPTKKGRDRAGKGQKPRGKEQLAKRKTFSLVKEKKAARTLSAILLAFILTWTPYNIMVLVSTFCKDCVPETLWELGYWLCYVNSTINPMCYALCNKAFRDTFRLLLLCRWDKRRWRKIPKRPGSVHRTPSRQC
# CHRM1 PAM – potentiates human M1 receptor response to acetylcholine | CHO-K1 hM1, Fluo-8 calcium fluorescence, ACh EC20; 0% = ACh EC20, 100% = maximal ACh | activation, % at 3 µM | 0.088% of 360,000 active; in the data active = activation above about 19%, passing the limit was not always enough
# CHO-K1 Ca antag – nonselective inhibitor or artifact in parental CHO-K1 cells; 0.6% of 360,000 active; ATP-induced calcium, Fluo-8 fluorescence; inhibition, % at 3 µM;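 active = inhibition above a per-plate cutoff, the plate's mean sample inhibition plus 3 SD, cut at about 24% in these data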;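 also: 0% = DMSO plus EC80 ATP and 100% = DMSO alone without ATP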
# CHO-K1 Ca ag – nonselective activator or artifact in parental CHO-K1 cells; Fluo-8 calcium fluorescence; scaled to maximal ATP response, vehicle zero; activation, % at 3 µM; 0.48% of 360,000 active; AID 602248; in the data active = activation above about 15%;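 also: untransfected CHO-K1 host cells lacking M1 receptor as counterscreen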
# M1 ag – agonists of human M1 muscarinic receptor | P11229 | CHO-K1 hM1, Fluo-8 calcium fluorescence, agonist mode; 0% DMSO, 100% acetylcholine EC100 | activation, % at 3 µM | 0.33% of 360,000 active | AID 588814;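 active = activation above the run's mean compound activation plus 3 SD, cut at about 16% in these data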;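 also: peak over basal fluorescence ratio within a 140 s kinetic read after compound addition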
# Active calls of the source: *. Most compounds without a hit are left out; they make up all but 2.4% or so of the library.
SMILES,CHO-K1 Ca PAM,CHRM1 antagonist,CHRM1 PAM,CHO-K1 Ca antag,CHO-K1 Ca ag,M1 ag
CCCSc1ccc([C@H]2N[C@@](C)(C(=O)OC)[C@H]3C(=O)N(C)C(=O)[C@@H]23)cc1,9.4,-12.4,4.5,-14.5,0.6,-3.1
CN(C)CCC1c2ccc(Cl)cc2CCc2cccnc21 (stereo not drawn) (tested in a mixture with another compound),3.7,48.9*,-28.0,-3.6,7.5,-10.9
OCC1OC(n2cnc3c(SCc4ccccc4)nc(NO)nc32)C(O)C1O (stereo unspecified),11.8,71.0*,-29.7,-14.5,0.5,-8.5
COc1ccc(C(=O)C2CCCN(C3Cc4ccccc4C3)C2)cc1OC (stereo unspecified),-10.0,89.9*,-26.6,2.1,-0.1,-9.2
C=CCNC(=O)/C(=C/c1cccc([N+](=O)[O-])c1)NC(=O)c1ccco1,18.8,-11.8,11.7,0.0,15.4*,-3.6
CCC(C(=O)OCC(=O)NC(=O)c1ccccc1OC)c1ccccc1 (stereo unspecified),7.8,-19.2,14.0,-5.8,0.9,-0.2
CC1CN(C(=O)CCc2cc(C(C)(C)C)c(O)c(C(C)(C)C)c2)CC(C)O1 (stereo unspecified),-5.8,18.0,-5.9,27.1*,3.0,-2.2
Cc1cc(C)cc(OCC(=O)Nc2ccc(N3CCN(C(=O)c4ccco4)CC3)cc2)c1,-7.8,32.9*,-22.9,-2.4,12.7,-1.1
CCC(c1nnnn1Cc1ccccc1)N1CCN(c2ccc(OC)cc2)CC1 (stereo unspecified),6.3,-0.3,-2.1,-8.7,0.5,-9.8
C=CCNc1nc2c(c(=O)n(C)c(=O)n2C)n1CC,-9.2,-0.4,6.6,30.5*,1.1,-1.4
Cc1cc(=S)cc(C)n1CCCO,-3.9,5.8,-1.8,28.6*,0.0,-7.0
CSCCC(NS(=O)(=O)c1ccc(C)cc1)C(=O)NC1CCCCCC1 (stereo unspecified),11.9,-13.8,4.9,-12.5,0.0,-3.6
CC(=O)Nc1ccc(S(=O)(=O)N2CCN(CC(O)COc3ccc4ccccc4c3)CC2)cc1 (stereo unspecified),-9.2,34.1*,-21.2,4.7,12.3,0.0
Nc1c2ccccc2nc2ccccc12,-8.8,-7.6,8.2,-9.3,0.2,-9.5
Cc1cc(OCC(=O)NCCc2c[nH]c3ccccc23)c2c(C)cc(=O)oc2c1,3.2,-21.9,14.3,4.8,0.6,3.3
CN1CCN(C(=O)/C(=C/c2ccc(F)cc2)NC(=O)c2ccccc2)CC1,-16.8,0.4,1.0,12.6,0.4,-7.2
OCC#CCSc1nnc(-c2ccncc2)o1,3.8,7.2,5.1,37.4*,-0.9,-4.2
Cc1c(NC(=O)CCc2ccccc2)cccc1[N+](=O)[O-],-11.2,1.7,-3.8,11.0,-0.3,-9.4
CC(CC(=O)OCC(=O)NCc1ccc(Cl)cc1)c1ccccc1 (stereo unspecified),8.9,-11.0,8.0,-21.6,0.4,-4.6
Cc1ccc(C(=O)N[C@@H](Cc2ccccc2)C(=O)N2CCC3(CC2)NCCc2[nH]cnc23)cc1C,0.4,47.0*,-20.1,-7.1,1.1,-6.2
Cc1ccc(S(=O)(=O)NN=CC2(c3ccccc3)CC2)cc1,42.0*,-19.9,5.9,-4.5,-0.4,-3.0
O=C(CSc1nc(=O)n(CCCN2CCOCC2)c2c1CCCC2)Nc1ccc(F)cc1,-23.6,31.4*,-3.8,4.7,-0.3,-7.0
O=C(CN1CCCC1)N1c2ccccc2Sc2ccc(C(F)(F)F)cc21,14.2,99.2*,-19.2,-14.9,0.8,-5.5
C#CCN(CC=C)C(=O)c1ccc2nc(C3CCCCC3)oc2c1,24.2,-2.9,9.9,-8.1,0.7,-2.8
Cn1c(=O)n(Cc2ccc(F)cc2)c(=O)c2c1nc1n2CCN1Cc1ccco1,-2.6,6.7,-0.1,-14.1,3.9,-4.2
SMILES,CHO-K1 Ca PAM,CHRM1 antagonist,CHRM1 PAM,CHO-K1 Ca antag,CHO-K1 Ca ag,M1 ag
CCOc1ccc2[nH]c(=O)c(C(c3nnnn3C3CCCCC3)N3CCN(CC)CC3)cc2c1 (stereo unspecified),20.4,22.1*,-20.3,-2.9,3.2,-6.4
CC1CN(S(=O)(=O)c2cccc(C(=O)Nc3ccc(S(=O)(=O)NC4=NCCCCC4)cc3)c2)CC(C)O1 (stereo unspecified),3.1,-12.4,1.9,-10.0,0.7,-1.8
Cc1nc2ccccc2c2c(N)c3ccccc3n12,2.9,-1.4,2.6,0.8,17.2*,-1.0
Cn1c(=O)[nH]c(=O)c2c1nc(N1CCN(CCO)CC1)n2Cc1ccccc1,-3.0,-6.7,7.1,-14.5,1.7,-5.5
O=C1c2ccccc2C(O)N1Cc1ccc2c(c1)OCO2 (stereo unspecified),-8.6,28.4*,-11.4,14.8,4.2,-0.5
CC(C)COC(=O)N(C)C[C@@H]1OCc2cnnn2CCCC(=O)N([C@H](C)CO)C[C@@H]1C,9.2,-0.2,17.0,-11.1,0.4,11.5
COc1ccc(N2CCN(C(=S)Nc3ccccc3)CC2)cc1,9.5,-8.9,5.4,0.5,2.0,-1.6
O=C1[C@@H](Oc2ccccc2)[C@@H](c2cnc3ccccc3c2)N1c1ccccc1,0.5,29.9*,-19.8,-15.4,0.5,-10.1
CN(C(=O)CCc1nnc(-c2ccc(-c3ccccc3)cc2)o1)C1CCOCC1,-6.4,19.0,-10.5,1.7,17.3*,3.6
COc1cccc(COc2cc3ccccc3nc2C)c1,11.8,33.9*,-6.5,22.0,5.6,-0.9
C[C@H](CO)N1C[C@H](C)[C@@H](CN(C)S(=O)(=O)c2ccccc2)Oc2ccc(NC(=O)C3CCCCC3)cc2C1=O,4.5,6.7,-8.1,-6.1,0.1,-10.6
COc1ccc(-c2[nH]ncc2CN2CCCC(C(=O)c3cccc(OC)c3)C2)cc1 (stereo unspecified),-3.8,10.8,-18.1,-10.1,0.7,-13.3
Cc1ccc([N+](=O)[O-])c(OCCN2C(=O)NC(C)(C)C2=O)c1,-5.4,-12.9,8.1,-1.2,-0.1,-4.1
COc1cc(C(=O)OCC(=O)Nc2ccccc2)cc2c1OCCO2,-5.5,-6.0,14.9,-0.8,0.8,7.0
CN1CCN(NC(=O)c2cc(Br)ccc2Cl)CC1,4.3,-0.1,-0.6,-1.2,0.8,-6.9
O=C(CCC(F)(F)F)N1CCC(CO)(CCc2ccccc2)CC1,-16.5,-9.6,-4.7,6.1,-0.1,-1.3
CC1Sc2ccc(S(=O)(=O)CCC(=O)N3CCN(c4cccc(Cl)c4)CC3)cc2NC1=O (stereo unspecified),-22.4,45.7*,-16.3,19.6,14.6,2.7

# High-throughput results from PubChem BioAssay.
